Assay outcomes (PubChem BioAssay)
Compounds with a hit are over-represented: about 11% of the library has one in this group of screens.
G9a block = blocks human histone lysine methyltransferase G9a | AID 504332 | Q96KQ7 | hit rate 8.8% among 350,000 | G9a H3K9 monomethylation, AlphaScreen, 2 h | Potency, µM (titrated, usually from 102 µM), inactives show at the top dose activity, negative = inhibition, usual class: inhibitors; also: % is scaled to controls: 0 for no effect and ±100 for the full control effect; nearly all actives have a fitted effect of over 75% in size
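Chemiluminescent proximity detection of H3K9 monomethylation, read after 10 min bead incubation in the dark. Reaction: 20 nM G9a, 500 nM biotin-H3K9 peptide, 20 uM SAM cofactor, 2 h, room temperature, following 15 min enzyme-compound preincubation.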
JMJD2A Tudor = JMJD2A Tudor domain (human) inhibition | AlphaScreen JMJD2A-Tudor / H3K4me3 peptide binding | Potency, µM (highest dose often 114 µM), inactives show top-dose activity change, negative = inhibition, hits mostly inhibitors | hit rate 4.4% among 390,000 | AID 504339; also: % is scaled to controls: 0 for no effect and ±100 for the full control effect; nearly all actives have a fitted effect of over 50% in size
L3MBTL1 block = blocks human L3MBTL1; Q9Y468; AlphaScreen L3MBTL1–H3K9me1 peptide binding; Potency, µM (titrated, usually from 57.1 µM), for inactives: top-dose activity, negative = inhibition, most hits filed as inhibitors; hit rate 0.66% among 230,000; AID 485360; also: % is scaled to controls: 0 for no effect and ±100 for the full control effect; nearly all actives have a fitted effect of over 60% in size
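Read-out is AlphaScreen signal from streptavidin donor and nickel chelate acceptor beads (10 ug/mL final each) bridging L3MBTL1 (50 nM) and biotinylated K9-monomethylated H3(1-15) peptide (75 nM), after 30 min compound exposure at room temperature.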
HP1b chromo inh = inhibitors of HP1-beta chromodomain binding to methylated histone tails | P83916 | Potency, µM (titrated, usually from 114 µM), for the others: at the highest dose activity change, negative = inhibition, hits mostly inhibitors | AID 540317 | hit rate 0.56% among 390,000 | AlphaScreen HP1-beta / biotin-H3K9me3 peptide binding; also: nearly all actives have a fitted effect of over 70% in size
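HP1-beta protein (50 nM final) preincubated 30 min at room temperature with biotinylated H3(1-18)K9me3 peptide (50 nM) in PBS pH 7.4, 0.01% Tween-20, then compound added for 30 min. AlphaScreen streptavidin donor/nickel chelate acceptor beads (10 ug/mL final), 30 min dark, luminescence read.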
BAZ2B block = blocks human BAZ2B. Q9UIF8. AlphaScreen BAZ2B-H3K14Ac peptide displacement. Potency, µM (top dose mostly 114 µM), without a hit: at the highest dose activity change, negative = inhibition, actives largely listed as inhibitors. hit rate 4.4% among 360,000. AID 504333; also: % is scaled to controls: 0 for no effect and ±100 for the full control effect; nearly all actives have a fitted effect of over 60% in size
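BAZ2B (50 nM) with biotin-H3(5-23)K14Ac peptide (50 nM) in PBS pH 7.4, 0.01% Tween-20, preformed 30 min, then compound 30 min at room temperature; top concentration 110uM. AlphaScreen streptavidin donor/nickel chelate acceptor beads (10 ug/mL final), 20 min dark, signal read.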
Numbers without * were called inactive; ? = inconclusive; . = no result given; [ ] = dose if it differs, or a comment. Calls follow the shape of the dose curve; as a rule, active = well fitted inhibition curve with a large enough effect; inconclusive = small, poorly fitted or top-dose-only effect; inactive = no such curve, though single readings can be large or run the other way. Potency is read from the fitted curve at half-maximal effect.

SMILES	G9a block	JMJD2A Tudor	L3MBTL1 block	HP1b chromo inh	BAZ2B block
Cc1nc2sc(C(c3ccccc3)N3CC(C)OC(C)C3)c(O)n2n1 (stereo unspecified)	6%	-2%	0%	53%	-25%
CC(=O)Nc1ccc(S(=O)(=O)Nc2cccn(Cc3ccc(C)cc3)c2=O)cc1	3%	-29%	1%	4%	-8%
C=CC[n+]1ccc(/C=C2\C=Cc3cc(C)ccc3N2CC)c2ccccc21	14µM*	20µM*	.	?	14µM*
C=CCOc1c(Br)cc(CNc2nccs2)cc1OC	11µM*	?	-6%	1%	?
Cc1c(Cc2ccccc2)sc(NC(=O)c2ccco2)c1C(N)=O	5%[59 µM]	-19%	4%	14%	8%
O=C(O)c1cccc(N2C(=O)C3C4C=CC(C4=C(c4ccccc4)c4ccccc4)C3C2=O)c1 (stereo unspecified)	28µM*	-2%[11.4 µM]	?	-25%	56µM*
O=C(O)CCCN1C(=O)C(=O)/C(=C(/O)c2ccc(Cl)cc2)C1c1ccccc1 (stereo unspecified)	?	?	7%	30%	-3%
CCn1c(CSc2nc3ccccc3[nH]2)nc2cc(C(=O)O)ccc21	-45%[12.7 µM]	?	.	5%	?
COc1ccccc1N1CCN(C(=O)c2nn(-c3ccc(C)cc3)c(=O)n(C)c2=O)CC1	-2%[59 µM]	-13%	.	13%[57 µM]	-19%
CCCc1cc(=O)oc2cc(OCC(=O)Nc3ccc(S(N)(=O)=O)cc3)ccc12	.	-33%	.	-1%[57 µM]	45µM*
CCOC(=O)C1CSc2[nH]c(=O)sc2C1c1ccccc1 (stereo unspecified)	45µM*	-15%	.	34%	0%
O=C1Nc2c(c(=O)[nH]c(=O)n2Cc2ccccc2)C1(NS(=O)(=O)c1ccccc1)C(F)(F)F (stereo unspecified)	45µM*	-3%	3%	28%	-1%
COc1ccc(/C=C2\Sc3ccc(C(=O)NCCN4CCCCCC4)cc3N(C)C2=O)cc1	22µM*	?	.	-9%[57 µM]	?
Cc1cc(/C=N/Nc2ccc([N+](=O)[O-])cn2)c(C)n1-c1ccc(C(=O)O)cc1	50µM*	?	.	-36%	50µM*
O=S1(=O)N=C(Oc2ccccc2Cl)c2ccccc21	.	112µM*	.	.	.
Cc1ccc(C)c(Cn2c(=O)n(C(C)C)c(=O)c3oc4ccccc4c32)c1	4%[59 µM]	-14%	.	28%	1%
COc1ccc(N2CCN(C(CNC(=O)c3cccs3)c3ccco3)CC2)cc1 (stereo unspecified)	45µM*	?	-12%	?	?
CCCOc1ccc(N2C(=O)C3ON(c4ccccc4)C(c4ccc(O)c(OC)c4)C3C2=O)cc1 (stereo unspecified)	50µM*	-25%	.	19%	-19%
N#C/C(=C\c1cccnc1)C(=O)Nc1ccccc1	-14%	0%	10%	20%	11%
CC(=O)c1ccc(-c2csc3ncnc(Sc4nnnn4C)c23)cc1	.	-20%	.	.	.
CSc1cccc(NC(=O)c2nnn(CC(=O)Nc3cc(C)cc(C)c3)c2N)c1	6%[59 µM]	14µM*	.	13%	-16%
Cc1nc2c(cc(Oc3ccc(S(=O)(=O)N4CCOCC4)cn3)c3ccsc32)s1	71µM*	-17%	-9%	23%	1%
COc1cc(C(=S)N2CCOCC2)cc(OC)c1OC(=O)Cc1ccc(F)cc1	3.2µM*	79µM*	3%	?	?
Cc1ccc2c(=O)cc(C(=O)Nc3ccc(S(=O)(=O)N(C)c4ccccc4)cc3)oc2c1C	0%[59 µM]	-12%	.	0%	-5%
O=C(O)c1cccc2c1C(=O)c1ccc(-c3ccc(Cl)c(C(F)(F)F)c3)cc1S2(=O)=O	16%[2.33 µM]	79µM*	-2%	15%	?
SMILES	G9a block	JMJD2A Tudor	L3MBTL1 block	HP1b chromo inh	BAZ2B block
CC(C)CN1CCC(C(=O)NCC2CCCO2)CC1 (stereo unspecified)	10µM*	7.1µM*	-8%	?	56µM*
S=C(NCCc1ccccc1)Nc1cccc2cnccc12	50µM*	-30%	-9%	-8%	?
CCCn1c2c(c(=N)c3c1CCC3)CCCC2	13µM*	?	-22%	19%	-1%
COc1ccccc1-c1nnc(C2CCN(S(=O)(=O)c3cccc([N+](=O)[O-])c3)CC2)o1	?	?	.	-5%[57 µM]	?
COc1ccc(-n2c(=O)c(-c3cn(C)c4ccccc34)nc3cncnc32)cc1	2%[12.7 µM]	.	.	.	.
Cc1ccc(-c2nnc3ccc(SCC(=O)Nc4cc(C)on4)nn23)cc1	?	-2%	2%	29%	3%
